# This is a sample that favours compounds with a hit; in the whole collection about 19% have one here.
# DT40 TDP1 no CPT: qHTS for Inhibitors of human tyrosyl-DNA phosphodiesterase 1 (TDP1): qHTS in cells in absence of CPT. Potency, µM (highest dose often 46.2 µM), inactives show at the highest dose activity change, negative = growth inhibition, usual class: inhibitors. DT40 Tdp1-/- hTDP1 cells, no CPT, ATP luminescence, 48 h. AID 686978, 2013. 420,000 tested, 15% active; also: potency is read from the fitted curve at half-maximal effect; % is scaled to controls: 0 for no effect and ±100 for the full control effect; nearly all actives have a fitted effect of over 55% in size
#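 Cells were dispensed at 400 per well, compounds added by pin tool, plates incubated ≥48 hr at 37 °C, then CellTiter-Glo added for 30 min at room temperature before luminescence reading. Line: DT40 Tdp1-/- complemented with hTDP1; camptothecin omitted.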
# TDP1 cell CPT: DT40-hTDP1 cell growth loss with CPT | chicken DT40 Tdp1-/-;hTDP1 cells + 20 nM CPT, ATP luminescence, 48 h | Potency, µM (series often up to 46.2 µM), without a hit: at the highest dose activity change, negative = growth inhibition, hits mostly inhibitors | 420,000 tested, 12% active | AID 686979; also: potency is read from the fitted curve at half-maximal effect; % is scaled to controls: 0 for no effect and ±100 for the full control effect; nearly all actives have a fitted effect of over 55% in size
#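 Chicken DT40 Tdp1-/- cells complemented with human TDP1, 400 cells/well, exposed to compounds plus 20 nM camptothecin for at least 48 h at 37 C; viability read as ATP content by CellTiter-Glo luminescence.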
# TGFb inhibitor: inhibitors of TGF-b signaling | 410,000 tested, 1.2% active | HepG2 CAGA-GFP TGF-b/SMAD3 reporter, GFP fluorescence, 18 h; TGF-beta stimulated, 500 pg/mL final | Potency, µM (top dose mostly 46.1 µM), without a hit: top-dose activity, negative = inhibition, actives largely listed as inhibitors; also: potency is read from the fitted curve at half-maximal effect; % is scaled to controls: 0 for no effect and ±100 for the full control effect; nearly all actives have a fitted effect of over 65% in size
#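 Inhibition of TGF-beta-driven CAGA-GFP reporter expression in HEPG2 cells is measured by cellular GFP fluorescence after 18 h stimulation with 500 pg/mL recombinant TGF-beta in 1% FBS medium at 37 degrees C.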
# HepG2 tox: HepG2 cytotoxicity, counter-screen for TGF-b inhibitors; 410,000 tested, 0.76% active; HepG2 CAGA-GFP viability, ATP luminescence, 18 h; Potency, µM (titrated, usually from 46.1 µM), for inactives: top-dose activity change, negative = cytotoxicity, usual class: cytotoxic; AID 588856; also: potency is read from the fitted curve at half-maximal effect
#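 HepG2 CAGA-GFP cells (1000/well, DMEM with 1% FBS) received compound, then TGF-beta at 500 pg/mL final, and were incubated 18 hours at 37 degrees C. Viability was read by CellTiter-Glo luminescence. Media-only wells were set as complete cell-killing and DMSO as no toxicity.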
# TDP1 block: inhibitors of human tyrosyl-DNA phosphodiesterase TDP1 | recombinant TDP1, AlphaScreen DNA substrate cleavage | 350,000 tested, 0.28% active | Potency, µM (series often up to 130 µM), for the others: at the top dose activity change, negative = inhibition, actives largely listed as inhibitors | AID 485290; also: potency is read from the fitted curve at half-maximal effect; % is scaled to controls: 0 for no effect and ±100 for the full control effect; nearly all actives have a fitted effect of over 40% in size
# Target sequence (Q9NUW8 whole entry, looked up): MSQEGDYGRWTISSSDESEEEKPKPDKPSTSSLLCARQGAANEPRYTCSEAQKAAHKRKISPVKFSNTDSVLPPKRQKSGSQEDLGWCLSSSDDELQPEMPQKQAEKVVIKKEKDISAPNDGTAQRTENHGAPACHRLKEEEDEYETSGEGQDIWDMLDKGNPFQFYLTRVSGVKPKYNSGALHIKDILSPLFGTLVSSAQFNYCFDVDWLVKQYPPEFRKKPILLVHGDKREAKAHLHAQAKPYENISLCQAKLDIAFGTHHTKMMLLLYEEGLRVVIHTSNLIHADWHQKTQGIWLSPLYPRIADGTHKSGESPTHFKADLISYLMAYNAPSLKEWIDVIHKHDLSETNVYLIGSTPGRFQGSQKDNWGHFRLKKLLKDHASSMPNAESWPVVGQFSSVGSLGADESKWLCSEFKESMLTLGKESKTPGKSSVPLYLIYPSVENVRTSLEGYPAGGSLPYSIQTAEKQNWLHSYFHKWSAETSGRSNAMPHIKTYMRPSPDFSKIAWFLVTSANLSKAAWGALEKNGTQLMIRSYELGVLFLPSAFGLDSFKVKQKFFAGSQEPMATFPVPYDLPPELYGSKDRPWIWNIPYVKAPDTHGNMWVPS
#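 Here, a 5' biotin and 3' phosphotyrosine-FITC DNA oligonucleotide reports Tdp1 activity: intact substrate bridges AlphaScreen beads, while cleavage leaves a 3' phosphate and drops signal. All incubations at room temperature.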
# IL-1B inflam inh: blocks inflammasome-driven IL-1 beta release | activity change, % at 57.5 µM | THP-1 LPS/ATP IL-1B secretion, AlphaLISA, 16 h; active compounds read low | 360,000 tested, 4.7% active; in the data active = activity change below about -50%; inconclusive = mostly about -30% to -49%; also: % is scaled to controls: 0 for no effect and ±100 for the full control effect
#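 Secreted IL-1B measured by AlphaLISA bead assay after 16 h compound exposure of THP-1 cells; compounds (final up to 57.5 uM) added 1 h before LPS (250 ng/mL) and ATP (1.25 mM) stimulation; lower signal means less secretion.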
# * marks the source's active call; other numbers are inactive results; ? = inconclusive; / = no result given; [ ] = dose if it differs, or a comment. Unless noted, calls follow the shape of the dose curve; as a rule, active = well fitted curve in the direction sought with a large enough effect; inconclusive = small, poorly fitted or top-dose-only effect, or another doubt; inactive = no such curve, though single readings can be large; an effect the other way counts as inactive or inconclusive.
SMILES,DT40 TDP1 no CPT,TDP1 cell CPT,TGFb inhibitor,HepG2 tox,TDP1 block,IL-1B inflam inh
O=S(=O)(c1ccccc1)N(CC(O)Cn1c2ccccc2c2ccccc21)c1ccccc1 (configuration not stated),?,?,?,-40%,2%,-53*
COC(=O)c1cnn2c(C)c(Cc3c(C)cc(C)cc3C)c(C)nc12,-20%,?,-11%,5%,5%,/
CC(=O)Nc1cc(-c2cccc(C(=O)NCCO)c2)cn2c(-c3ccc(F)c(Cl)c3)cnc12,23µM*,29µM*,-20%,-41%,/,1
N=c1n(CC(=O)c2cccs2)c2ccccc2n1Cc1ccccc1,16µM*,16µM*,-1%,-50%,-10%,-7
CC(C)(C)c1ccc(CC(=O)N2CCC2(C)C(=O)Nc2cccc3cccnc23)cc1 (configuration not stated),23µM*,?,10%,-30%,/,-4
CC(C)(C)c1ccc(C(O)c2ncc(-c3ccccc3F)[nH]2)cc1 (configuration not stated),?,?,?,-50%,/,-9
O=C(Nc1cc(F)ccc1F)N1CCC(CN2CCOCC2)CC1,-11%,-4%,?,-17%,0%,/
CCOc1ccc(NC(=O)CN(C)C(=O)c2cc3c(s2)CCC3)cc1OCC,?,?,-4%,-12%,/,1
CCC(=O)c1ccc(CCCCCC(=O)O)s1,-13%,-8%,-2%,-2%,18µM*,51
COc1cc(=O)n2c(c1C(=O)N(C)Cc1nonc1C)CCN(Cc1cc(C)ccc1C)CC2,-30%,-1%[9.04 µM],/,/,/,/
CCCCCCCCN1[C@@H](CC(=O)OC)c2cc(F)ccc2S1(=O)=O,13µM*,?,?,-5%,/,18
CC1(C)CC(=O)C(C=Nc2ccc(O)c(N=CC3=C(O)CC(C)(C)CC3=O)c2)=C(O)C1,?,16µM*,4%,0%,-2%,7
CC(C)(C)c1ccc(S(=O)(=O)N2CCN(CC(O)COCC3CCCO3)CC2)cc1 (configuration not stated),-12%,-15%,-15%,-22%,1%,0
O=Cc1ccsc1B(O)O,-1%,-3%,28%,17%,2%,/
CCCCN(CCCC)CCNC(=O)c1cc(-c2cccnc2)nc2ccc(S(=O)(=O)N3CCC(C)CC3)cc12,-2%,3.7µM*,-2%,-12%,-3%,/
O=C(O)c1ccc(/C=N/NC(=S)NCCN2CCOCC2)cc1,-19%,5%,-5%,-7%,5%,16
COc1ccccc1Nc1nc(-c2sc(NC(=O)c3ccco3)nc2C)cs1,15µM*,16µM*,1%,-33%,9%,-12
O=C(NC(=S)N1CCN(C/C=C/c2ccccc2)CC1)c1ccc(F)cc1,?,?,-6%,-5%,3%,-5
Cc1ccc(S(=O)(=O)N(CCC#N)C2CCCCC2)c2nsnc12,18µM*,16µM*,-9%,4%,0%,0
C[C@@H]1CCCCO[C@H](CN(C)Cc2ccc3c(c2)OCO3)[C@@H](C)CN([C@H](C)CO)C(=O)c2cc(NC(=O)c3ccccc3)ccc2O1,15µM*,21µM*,?,2%,/,?
N#CCCN(Cc1ccccc1)C(=O)CCC(=O)c1ccc(F)cc1,-21%,-16%,2%,4%,/,-7
CC1(C(=O)Nc2cnc3ccccc3c2)CCN1Cc1ccccc1Cl (configuration not stated),15µM*,16µM*,?,-45%,/,-12
Cc1cc(C)c(S(=O)(=O)N2CCCCC2)c(C)c1N(C)S(=O)(=O)c1ccccc1,?,12µM*,?,-14%,5%,?
CC(C)c1ccc(NC(=O)Cn2nnc(C(=O)NCc3ccc(Cl)cc3)c2N)cc1,0%,-3%,-18%,6%,4%,/
CCc1ccc(S(=O)(=O)Nc2ccc(Br)cn2)cc1,?,-14%,-2%,-14%,/,-13
SMILES,DT40 TDP1 no CPT,TDP1 cell CPT,TGFb inhibitor,HepG2 tox,TDP1 block,IL-1B inflam inh
CC(C)(C)c1ccc(OCCn2c(CCNC(=O)C3CCCCC3)nc3ccccc32)cc1,3.2µM*,11µM*,20µM*,-78%,1%,/
O=S(=O)(c1ccc(Br)cc1)N1CCOCC1,0%,-5%,8%,-2%,1%,/
O=C(Nc1ccc(CN2CCOCC2)cc1)c1ccc(-c2cccc(Cl)c2)o1,?,?,-9%,-30%,-8%,-60*
CC(C)OCCCNC(=O)Nc1cccc2ccccc12,-24%,-23%,-13%,-10%,4%,30
CC[n+]1c(S(=O)(=O)[O-])ccc2ccc(C)cc21,0%,-8%,10%,3%,1%,19
CCOc1ccc(Cn2c(CNS(=O)(=O)c3ccc([N+](=O)[O-])cc3)nc3cccnc32)cc1,-19%,-15%,-18%,-1%,11%,/
Nc1[nH]c(=S)[nH]c(=O)c1N,8%,3%,-14%,3%,/,/
CC(C)(C)Nc1nc(Cl)nc(N(C#N)CN2C(=O)c3ccccc3S2(=O)=O)n1,?,?,?,-16%,0%,-101*
CC(C)(C)c1ccc(C(=O)N2CCC2(C)C(=O)Nc2cccc3ccccc23)cc1 (configuration not stated),23µM*,16µM*,11%,-25%,/,-16
CCCCNC(=O)N(c1c(N)n(Cc2ccccc2)c(=O)[nH]c1=O)C1CCCC1,24%,0%,-4%,6%,-11%,17
CCOC(=O)c1sc(NC(=O)CCc2ccccc2)nc1C,1.2µM*,1.8µM*,31%,-26%,3%,-9
CCOC(=O)c1c(-c2ccc(OC)cc2)oc2ccc(OCc3ccccc3C)cc12,?,-23%,5%,1%,/,/
Cc1ccc(OCC(=O)Nc2nc(-c3ccc(Br)cc3)ns2)cc1,?,-30%,-18%,-17%,4%,/
Fc1ccc(NCc2cccn2-c2nnc(N3CCOCC3)s2)cc1,-27%,-18%,-8%,-17%,7%,/
Cc1csc2nc(COC(=O)CNC(=O)c3ccccc3Cl)cc(=O)n12,-25%,-17%,?,-23%,8%,/
COc1ccc(N(CC(=O)Nc2ccccc2C(=O)N2CCCC2)S(=O)(=O)c2ccccc2)cc1,16µM*,21µM*,10%,-4%,2%,0
